Shown is part of a subset that was picked to be rich in hits.
FECH block = inhibitors of human ferrochelatase | purified FECH, Ni-mesoporphyrin absorbance 550 nm | AID 1671448 | actives 3.3% (n = 20,000) | calls only at 10 µM (by protocol) | P22830;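 active = enzyme reaction rate more than 3 SD below the solvent-only control wells on the same plate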;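 note: lower slope than DMSO wells means FECH inhibition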
An asterisk follows results filed as active; i = inactive; + = active, no number.

SMILES | FECH block
Cc1ccc(CN2CCCN(Cc3ccc(Cl)cc3)S2(=O)=O)cc1 | +
c1cc(C2NCCc3[nH]cnc32)c2cc[nH]c2c1 (stereo not drawn) | i
Cc1ccc(CN2CCCN(Cc3ccccc3C)S2(=O)=O)cc1 | i
CC(=O)Nc1cccc(NC(=O)c2cccn(Cc3ccc(C(F)(F)F)cc3)c2=O)c1 | i
Cc1ccc(CN2CCCN(CC(N)=O)S2(=O)=O)cc1 | i
Cc1ccccc1CN1CCCN(Cc2ccc(Cl)cc2)S1(=O)=O | i
Cc1ccc(C)c(-n2cc(C3=CCN(Cc4noc(C5CC5)n4)CC3)cn2)c1 | i
CCCc1cnc(N2CCN3CCN(C)CC3C2)nc1 (stereo not drawn) | i
Cc1cccc(CN(C)C(C)Cc2ncccc2C)n1 (stereo not drawn) | i
O=S1(=O)N(Cc2ccc(Cl)cc2)CCCN1Cc1ccccc1Cl | +

Screening results deposited in PubChem BioAssay by Corson Lab, School of Medicine, Indiana University.
